# Reference: PubChem BioAssay AID1159580 (chemical genetic matrix, 2015)
# “And” between values parts separate entries of the source, which are not always exact repeats. Equal entries are not always repeated. The campaign covered roughly 5,500 compounds. About 2,000 (36%) were called active. About 18% were inconclusive and are not listed. Rule as the data show it: active = normalized growth mostly below about 0.91 (no sharp cut-off); inconclusive = no clear call, values can overlap the other calls; inactive = mostly above about 0.92. The list shows a part of the results.
# Test: chemical genetic growth profiling, strain panel (AID 1159580);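 also: tested at 20 µM; growth read once vehicle control cultures reached saturation at 30 °C; 1 = growth at the plate median or of vehicle wells; lower values mean less growth of the strain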
# Details: S. cerevisiae deletion strains, growth OD
structure (smiles),measurement,setting,value
CCC(Cc1c(I)cc(I)c(N)c1I)C(=O)O (stereo not given),normalized growth,"locus YAL013W, strain DEP1, stronger effect = lower value",0.979 (inactive)
same,normalized growth,"locus YAL021C, strain ccr4, stronger effect = lower value",0.934 (inactive)
same,normalized growth,"locus YAL026C, strain drs2, stronger effect = lower value",0.889 (active)
same,normalized growth,"locus YAL030W, strain snc1, stronger effect = lower value",0.945 (inactive)
same,normalized growth,"locus YBL061C, strain skt5, stronger effect = lower value",0.955 (inactive)
same,normalized growth,"locus YBR009C, strain hhf1, stronger effect = lower value",0.861 (active)
same,normalized growth,"locus YBR021W, strain FUR4, stronger effect = lower value",1.03 (inactive)
same,normalized growth,"locus YBR023C, strain chs3, stronger effect = lower value",0.935 (inactive)
same,normalized growth,"locus YBR171W, strain sec66, stronger effect = lower value",0.921 (inactive)
same,normalized growth,"locus YBR229C, strain ROT2, stronger effect = lower value",0.989 (inactive)
same,normalized growth,"locus YBR231C, strain swc5, stronger effect = lower value",0.977 (inactive)
same,normalized growth,"locus YBR279W, strain paf1, stronger effect = lower value",0.945 (inactive)
same,normalized growth,"locus YCL011C, strain gbp2, stronger effect = lower value",0.905 (active)
same,normalized growth,"locus YCL016C, strain dcc1, stronger effect = lower value",0.934 (inactive)
same,normalized growth,"locus YCL029C, strain bik1, stronger effect = lower value",0.997 (inactive)
same,normalized growth,"locus YCL069W, strain vba3, stronger effect = lower value",0.907 (active)
same,normalized growth,"locus YCR088W, strain abp1, stronger effect = lower value",0.935 (inactive)
same,normalized growth,"locus YDL005C, strain med2, stronger effect = lower value",0.95 (inactive)
same,normalized growth,"locus YDL035C, strain GPR1, stronger effect = lower value",1 (inactive)
same,normalized growth,"locus YDL040C, strain nat1, stronger effect = lower value",0.96 (inactive)
same,normalized growth,"locus YDL074C, strain BRE1, stronger effect = lower value",1.01 (inactive)
same,normalized growth,"locus YDL101C, strain DUN1, stronger effect = lower value",1.01 (inactive)
same,normalized growth,"locus YDL134C, strain PPH21, stronger effect = lower value",1.01 (inactive)
same,normalized growth,"locus YDL192W, strain arf1, stronger effect = lower value",0.997 (inactive)
same,normalized growth,"locus YDR001C, strain nth1, stronger effect = lower value",0.927 (inactive)
same,normalized growth,"locus YDR069C, strain doa4, stronger effect = lower value",0.951 (inactive)
same,normalized growth,"locus YDR101C, strain arx1, stronger effect = lower value",1 (inactive)
same,normalized growth,"locus YDR137W, strain rgp1, stronger effect = lower value",0.71 (active)
same,normalized growth,"locus YDR150W, strain NUM1, stronger effect = lower value",1.01 (inactive)
same,normalized growth,"locus YDR159W, strain sac3, stronger effect = lower value",0.895 (inactive)
same,normalized growth,"locus YDR162C, strain NBP2, stronger effect = lower value",0.982 (inactive)
same,normalized growth,"locus YDR195W, strain ref2",0.992 (inactive)
same,normalized growth,"locus YDR297W, strain sur2, stronger effect = lower value",0.954 (inactive)
same,normalized growth,"locus YDR318W, strain mcm21, stronger effect = lower value",1 (inactive)
same,normalized growth,"locus YDR334W, strain swr1, stronger effect = lower value",0.942 (inactive)
same,normalized growth,"locus YDR335W, strain msn5, stronger effect = lower value",0.947 (inactive)
same,normalized growth,"locus YDR388W, stronger effect = lower value",0.996 (inactive)
same,normalized growth,"locus YDR392W, strain spt3, stronger effect = lower value",0.711 (active)
same,normalized growth,"locus YDR502C, strain sam2, stronger effect = lower value",0.991 (inactive)
same,normalized growth,"locus YEL003W, strain gim4, stronger effect = lower value",0.934 (inactive)
same,normalized growth,"locus YEL037C, strain rad23, stronger effect = lower value",0.947 (inactive)
same,normalized growth,"locus YEL061C, strain CIN8 (second series), stronger effect = lower value",0.942 (inactive)
same,normalized growth,"locus YEL061C, strain CIN8, stronger effect = lower value",0.994 (inactive)
same,normalized growth,"locus YER015W, strain faa2, stronger effect = lower value",0.977 (inactive)
same,normalized growth,"locus YER016W, strain bim1, stronger effect = lower value",0.927 (inactive)
same,normalized growth,"locus YER110C, stronger effect = lower value",1 (inactive)
same,normalized growth,"locus YER111C, strain swi4, stronger effect = lower value",0.925 (inactive)
same,normalized growth,"locus YER155C, strain BEM2 (second series), stronger effect = lower value",0.94 (inactive)
same,normalized growth,"locus YER155C, strain BEM2, stronger effect = lower value",1 (inactive)
same,normalized growth,"locus YER167W, strain BCK2, stronger effect = lower value",0.998 (inactive)
same,normalized growth,"locus YFR010W, strain ubp6, stronger effect = lower value",0.985 (inactive)
same,normalized growth,"locus YGL078C, strain dbp3, stronger effect = lower value",0.997 (inactive)
same,normalized growth,"locus YGL086W, strain mad1, stronger effect = lower value",0.986 (inactive)
same,normalized growth,"locus YGL167C, strain pmr1, stronger effect = lower value",0.928 (inactive)
same,normalized growth,"locus YGL173C, strain kem1, stronger effect = lower value",0.936 (inactive)
same,normalized growth,"locus YGL227W, strain vid30, stronger effect = lower value",0.949 (inactive)
same,normalized growth,"locus YGL240W, strain doc1, stronger effect = lower value",0.99 (inactive)
same,normalized growth,"locus YGL248W, strain PDE1, stronger effect = lower value",1 (inactive)
same,normalized growth,"locus YGL253W, strain hxk2, stronger effect = lower value",0.921 (inactive)
same,normalized growth,"locus YGR078C, strain PAC10, stronger effect = lower value",1.01 (inactive)
same,normalized growth,"locus YGR135W, strain pre9, stronger effect = lower value",1 (inactive)
same,normalized growth,"locus YGR229C, strain SMI1, stronger effect = lower value",1.02 (inactive)
same,normalized growth,"locus YGR252W, strain gcn5, stronger effect = lower value",1.04 (inactive)
same,normalized growth,"locus YHR013C, strain ard1, stronger effect = lower value",0.852 (inactive)
same,normalized growth,"locus YHR027C, strain rpn1, stronger effect = lower value",0.927 (inactive)
same,normalized growth,"locus YHR030C, strain SLT2, stronger effect = lower value",1 (inactive) and 0.148 (active)
same,normalized growth,"locus YHR079C, strain IRE1 (second series), stronger effect = lower value",1 (inactive)
same,normalized growth,"locus YHR079C, strain IRE1, stronger effect = lower value",0.135 (active)
same,normalized growth,"locus YHR094C, strain hxt1, stronger effect = lower value",1 (inactive)
same,normalized growth,"locus YHR129C, strain ARP1, stronger effect = lower value",0.957 (inactive)
same,normalized growth,"locus YHR142W, strain chs7, stronger effect = lower value",0.912 (inactive)
same,normalized growth,"locus YHR200W, strain rpn10, stronger effect = lower value",1 (inactive)
same,normalized growth,"locus YIL066C, strain RNR3, stronger effect = lower value",1 (inactive)
same,normalized growth,"locus YIL073C, strain SPO22, stronger effect = lower value",1.04 (inactive)
same,normalized growth,"locus YIL125W, strain kgd1, stronger effect = lower value",0.992 (inactive)
same,normalized growth,"locus YIR030C, strain dcg1, stronger effect = lower value",0.996 (inactive)
same,normalized growth,"locus YJL092W, strain hpr5, stronger effect = lower value",0.942 (inactive)
same,normalized growth,"locus YJL095W, strain BCK1 (second series), stronger effect = lower value",0.959 (inactive)
same,normalized growth,"locus YJL095W, strain BCK1, stronger effect = lower value",0.993 (inactive) and 0.112 (active)
same,normalized growth,"locus YJL115W, strain asf1, stronger effect = lower value",0.954 (inactive)
same,normalized growth,"locus YJL129C, strain trk1, stronger effect = lower value",0.931 (inactive)
same,normalized growth,"locus YJL134W, strain LCB3, stronger effect = lower value",1 (inactive)
same,normalized growth,"locus YJL154C, strain vps35, stronger effect = lower value",0.935 (inactive)
same,normalized growth,"locus YJL164C, strain tpk1, stronger effect = lower value",0.903 (active)
same,normalized growth,"locus YJL166W, strain qcr8, stronger effect = lower value",0.949 (inactive)
same,normalized growth,"locus YJL168C, strain set2, stronger effect = lower value",0.999 (inactive)
same,normalized growth,"locus YJL187C, strain SWE1 (second series), stronger effect = lower value",1.01 (inactive)
same,normalized growth,"locus YJR043C, strain POL32, stronger effect = lower value",1.03 (inactive)
same,normalized growth,"locus YJR066W, strain TOR1, stronger effect = lower value",0.0664 (active)
same,normalized growth,"locus YJR075W, strain HOC1, stronger effect = lower value",1.02 (inactive)
